Source: PubChem (National Center for Advancing Translational Sciences (NCATS))
A selection: hits, their analogues and other compounds. The true share with any hit is near 19%.
HT1080-NT tox: qHTS for induction of synthetic lethality in tumor cells producing 2HG: qHTS for the HT-1080-NT fibrosarcoma cell line; AID 686970, 2013; hit rate 1.6% among 360,000; HT-1080-NT fibrosarcoma viability, CellTiter-Glo ATP luminescence, 48 h; Potency, µM (highest dose often 46.1 µM), most hits filed as cytotoxic;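 further: NT is the 2HG producing partner of a matched IDH1 knockdown line; nearly all actives have a fitted effect of over 55% in size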
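HT-1080-NT; 750 cells/well; 5% FBS RPMI; 48 h compound, 37 degrees C; CellTiter-Glo luminescence; curve fitting and curve-class assignment.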
HT1080 IDH1KD tx: qHTS for induction of synthetic lethality in tumor cells producing 2HG: qHTS for the HT-1080-IDH1KD cell line; HT-1080 IDH1 knockdown viability, ATP luminescence, 48 h; Potency, µM (series often up to 46.1 µM), usual class: cytotoxic; hit rate 2% among 360,000; AID 686971, 2013
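Using the IDH1-knockdown HT-1080 line run in the same batch and compound series as the NT line, viability after 48 h at 37 °C was determined by CellTiter-Glo luminescence and expressed as % activity.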
IL-1B inflam inh: qHTS for Inhibitors of Inflammasome Signaling: IL-1-beta AlphaLISA Primary Screen; THP-1 LPS/ATP IL-1B secretion, AlphaLISA, 16 h; hits give low values; activity change, % at 57.5 µM; hit rate 4.7% among 360,000; AID 743279, 2014; in the data active means activity change below about -50%; inconclusive means mostly about -30% to -49%
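THP-1 cells pretreated 1 hr with compounds (up to 57.5 uM final), then stimulated with LPS (250 ng/mL final) plus ATP (1.25 mM final); secreted IL-1B measured by AlphaLISA after 16 hr, decreased signal indicating inhibition.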
ELG1 DNA repair: qHTS screen for small molecules that inhibit ELG1-dependent DNA repair in human embryonic kidney (HEK293T) cells expressing luciferase-tagged ELG1 | hit rate 2.3% among 330,000 | Potency, µM (titrated, usually from 46.1 µM), most hits filed as inhibitors | AID 504467, 2011 | HEK293T ELG1-luciferase reporter, luminescence, 16 h; DNA damage induced by 5-fluorouridine; further: nearly all actives have a fitted effect of over 55% in size
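DMSO vehicle served as the neutral condition. Each well held 2,000 cells given 5-fluorouridine plus compound; after 16 hr at 37 °C/5% CO2, ONE-Glo was added and luciferase measured 30 min later.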
TDP1 cell noCPT: qHTS for Inhibitors of human tyrosyl-DNA phosphodiesterase 1 (TDP1): qHTS in cells in absence of CPT | Potency, µM (series often up to 46.2 µM), hits mostly inhibitors | DT40 Tdp1-/- hTDP1 cells, no CPT, ATP luminescence, 48 h | AID 686978, 2013 | hit rate 15% among 420,000; further: nearly all actives have a fitted effect of over 55% in size
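Chicken DT40 Tdp1-/- cells complemented with human TDP1, screened without camptothecin (DMSO vehicle only), 400 cells/well. Compounds pin-transferred, cells incubated at 37 °C for at least 48 hr. Growth read as ATP-dependent luminescence (CellTiter-Glo, 30 min at RT).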
DT40 TDP1 CPT: qHTS for Inhibitors of human tyrosyl-DNA phosphodiesterase 1 (TDP1): qHTS in cells in presence of CPT; chicken DT40 Tdp1-/-;hTDP1 cells + 20 nM CPT, ATP luminescence, 48 h; Potency, µM (series often up to 46.2 µM), usual class: inhibitors; hit rate 12% among 420,000; AID 686979, 2013; further: nearly all actives have a fitted effect of over 55% in size
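Chicken DT40 Tdp1-/- cells complemented with human TDP1, 400 cells/well, exposed to compounds plus 20 nM camptothecin for at least 48 h at 37 C; viability read as ATP content by CellTiter-Glo luminescence.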
A number is an active result; [ ] = another dose, or the depositor's remark. Unless noted, the call rests on the fitted dose curve; in most records, active means well fitted curve in the direction sought with a large enough effect; inconclusive means small, poorly fitted or top-dose-only effect, or another doubt; inactive means no such curve, though single readings can be large; an effect the other way counts as inactive or inconclusive.

For CC(C)c1nn2c(=O)cc(COC(=O)CNC(=O)c3ccccc3Cl)nc2s1 the results were TDP1 cell noCPT inactive and DT40 TDP1 CPT inactive.
`CCCCC/C=C/C1=CC(=O)C[C@H](c2ccc(OC)c(OC)c2)C1` gave HT1080-NT tox inactive, HT1080 IDH1KD tx inactive, IL-1B inflam inh inactive, ELG1 DNA repair inactive, TDP1 cell noCPT 10.3µM and DT40 TDP1 CPT 20.6µM.
COC(=O)CC1(C(=O)OC)Oc2ccc(Br)cc2C(=O)N1c1cccc(Cl)c1Cl (stereo not drawn) was read as HT1080-NT tox 21µM, HT1080 IDH1KD tx inconclusive, IL-1B inflam inh inactive, ELG1 DNA repair inconclusive, TDP1 cell noCPT 6.5µM and DT40 TDP1 CPT 3.7µM.
For CCN(c1ccccc1)S(=O)(=O)c1ccc(NC(=O)c2nc(SC(C)C)ncc2Cl)cc1 the results were TDP1 cell noCPT 18µM and DT40 TDP1 CPT 21µM.
`COC(=O)c1cn(C(=O)c2ccc(C)cc2)c2ccccc12` gave HT1080-NT tox inactive, HT1080 IDH1KD tx inactive, IL-1B inflam inh inactive, ELG1 DNA repair inactive, TDP1 cell noCPT 16µM and DT40 TDP1 CPT 18µM.
Screening COC(=O)c1ccc2c(c1)N(Cc1nc(-c3ccc(Cl)cc3)oc1C)C(=O)C1CCCN21 (stereo not drawn) returned HT1080-NT tox inactive, HT1080 IDH1KD tx inactive, IL-1B inflam inh inactive, TDP1 cell noCPT inconclusive and DT40 TDP1 CPT 21µM.
Cc1ccc(Cl)cc1N(C(=O)c1csnn1)C(C(=O)NC1CCCC1)c1ccco1 (stereo not drawn) was read as HT1080-NT tox inactive, HT1080 IDH1KD tx inactive, IL-1B inflam inh inactive, ELG1 DNA repair inactive, TDP1 cell noCPT inactive and DT40 TDP1 CPT inactive.
For COc1ccc(C2C(C(=O)Nc3ccc(C)cc3C)=C(C)Nc3nc4ccccc4n32)c(OC)c1 (stereo not drawn) the results were TDP1 cell noCPT inconclusive and DT40 TDP1 CPT inactive.
For CN(C)CCOc1ccc2c(c1)C(=O)C(=Cc1ncc([N+](=O)[O-])n1C)C2 the results were HT1080-NT tox 23µM, HT1080 IDH1KD tx 6.5µM, IL-1B inflam inh -51, TDP1 cell noCPT 0.13µM and DT40 TDP1 CPT 0.15µM.
`CCOC(=O)NC(=O)CSc1nc(-c2ccc(C)c(C)c2)cn1-c1ccccc1` gave HT1080-NT tox inactive, HT1080 IDH1KD tx inactive, IL-1B inflam inh -61, ELG1 DNA repair inconclusive, TDP1 cell noCPT inconclusive and DT40 TDP1 CPT inconclusive.
For COc1cccc(CNC(=O)c2sc3nc[nH]c(=O)c3c2C)c1 the results were TDP1 cell noCPT inactive and DT40 TDP1 CPT inconclusive.
`O=C(CSc1nc2ccc([N+](=O)[O-])cc2[nH]1)c1ccc2ccccc2c1` gave HT1080-NT tox inconclusive, HT1080 IDH1KD tx inconclusive, IL-1B inflam inh inactive, ELG1 DNA repair inactive, TDP1 cell noCPT inconclusive and DT40 TDP1 CPT inconclusive.
Screening Cc1ccc(-c2nnc3c4ccccc4c(C)nn23)cc1S(=O)(=O)N1CCN(C)CC1 returned HT1080-NT tox inactive, HT1080 IDH1KD tx inactive, IL-1B inflam inh inactive, TDP1 cell noCPT inactive and DT40 TDP1 CPT inconclusive.
`Cc1cc(N2CCN(c3ccccc3)CC2)nc(-n2nc(C)cc2C)n1` gave HT1080-NT tox 0.71µM, HT1080 IDH1KD tx 1.1µM, IL-1B inflam inh inactive, ELG1 DNA repair inconclusive, TDP1 cell noCPT 5.2µM and DT40 TDP1 CPT 4.6µM.
For Cc1cc(C)n(-c2nnc(Nc3ccc(C)c(Cl)c3)c3ccccc23)n1 the results were TDP1 cell noCPT 8.2µM and DT40 TDP1 CPT inconclusive.
`COc1ccc2c(c1)CCc1cnoc1-2` gave HT1080-NT tox inactive, HT1080 IDH1KD tx inactive, IL-1B inflam inh inactive, TDP1 cell noCPT inactive and DT40 TDP1 CPT inactive.
Screening Cc1c(-c2ccc(F)cc2)nc(N)c(C#N)c1-c1ccco1 returned HT1080-NT tox inconclusive, HT1080 IDH1KD tx 13µM, IL-1B inflam inh inactive, ELG1 DNA repair inactive, TDP1 cell noCPT inactive and DT40 TDP1 CPT inactive.
Cc1nn(-c2ccccc2)c(C)c1/C=N/n1c(-c2ccc(Cl)cc2)n[nH]c1=S was read as HT1080-NT tox inactive, HT1080 IDH1KD tx inactive, IL-1B inflam inh inactive, ELG1 DNA repair inactive, TDP1 cell noCPT 16.4µM and DT40 TDP1 CPT inconclusive.
CCOC(=O)c1cc(S(=O)(=O)N2CCCC2)cn1C was read as HT1080-NT tox inactive, HT1080 IDH1KD tx inactive, IL-1B inflam inh inactive, ELG1 DNA repair inactive, TDP1 cell noCPT inactive and DT40 TDP1 CPT inactive.
O=C(Nc1ccc(N2CCN(C(=O)c3ccccc3)CC2)c(Cl)c1)c1ccco1 was read as HT1080-NT tox inactive, HT1080 IDH1KD tx inconclusive, IL-1B inflam inh -79, ELG1 DNA repair 12µM, TDP1 cell noCPT 13µM and DT40 TDP1 CPT 16µM.
For CSc1ccc(-c2cccc3nncn23)cc1 the results were HT1080-NT tox inactive, HT1080 IDH1KD tx inactive, IL-1B inflam inh inactive, TDP1 cell noCPT inactive and DT40 TDP1 CPT inactive.
Screening CCCCCCn1c(=O)n2n(c1=O)[C@@H]1CN(S(=O)(=O)c3ccc(C)cc3)C[C@]1(O)[C@@H](OC(=O)NCc1ccc(OC)c(OC)c1)C2 returned HT1080-NT tox inactive, HT1080 IDH1KD tx inactive, IL-1B inflam inh inconclusive, TDP1 cell noCPT inconclusive and DT40 TDP1 CPT inconclusive.
Screening CCc1cccc(C)c1NC(=O)CN1CCCN(Cc2ccc(C)cc2)S1(=O)=O returned TDP1 cell noCPT 10µM and DT40 TDP1 CPT 16µM.
For Cc1ccccc1NC(=O)NC1(C(=O)NCC2CCCO2)CCCCC1 (stereo not drawn) the results were HT1080-NT tox inactive, HT1080 IDH1KD tx inactive, IL-1B inflam inh inactive, ELG1 DNA repair inactive, TDP1 cell noCPT inactive and DT40 TDP1 CPT inactive.
`CC1=C(c2ccc(C)c(C)c2)S(=O)(=O)N(Cc2ccc(C(=O)Nc3cc(F)ccc3F)cc2)C1=O` gave TDP1 cell noCPT inconclusive and DT40 TDP1 CPT inactive.
Screening O=C(NCCc1ccccn1)C1CC12CCN(C(=O)c1ccc(F)cc1Cl)CC2 (stereo not drawn) returned TDP1 cell noCPT inactive and DT40 TDP1 CPT inactive[9.04 µM].
